Source: PubChem (National Center for Advancing Translational Sciences (NCATS))
Most compounds without a hit are left out; they make up all but 11% or so of the library.
PNC inhibitor: High Content Assay for Compounds that inhibit the Assembly of the Perinucleolar Compartment. AID 2417, 2010. activity change (PNC), negative = inhibition, % at 10 µM. PC3M PTB-GFP, PNC prevalence imaging, 16 h; stronger effect = lower value. 140,000 tested, 3.1% active;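 active = readout at or below -70, meaning at least 70% loss of cells showing the perinucleolar compartment, a nuclear body marking cancer cells; inconclusive = readout between -30 and a set limit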;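 also: plate controls were DMSO wells for no effect and camptothecin positive control wells for full effect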
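Compounds are pinned in duplicate onto adhered PC3M cells stably expressing GFP-tagged PTB and incubated 16 h at 37 C. Cells are then fixed, nuclei stained with Hoechst, and PNC-positive cells counted.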
HTT cytoprotect: qHTS Multiplex Assay to Identify Dual Action Probes in a Cell Model of Huntington: Cytoprotection (ATP); PC12 HTT-Q103 induced, cytoprotection, ATP luminescence, 40 h; Potency, µM (titrated, usually from 56.4 µM), for the others: cytoprotection (ATP increase), actives largely listed as activators; 230,000 tested, 0.14% active; also: potency is read from the fitted curve at half-maximal effect; % of control where 0% means no effect; nearly all actives have a fitted effect of over 45% in size
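Quantitative HTS on tebufenozide-induced (100 nM) PC12 cells expressing HTTQ103 exon 1–GFP; compounds tested as a concentration series; survival measured via cellular ATP.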
CBFb-RUNX1 inh: qHTS Assay for Compounds Blocking the Interaction Between CBF-beta and RUNX1 for the Treatment of Acute Myeloid Leukemia; Runt-related transcription factor 1 (Homo sapiens) + Core-binding factor subunit beta …; AlphaScreen CBFb-His/RUNX1-biotin binding, biochemical; Potency, µM (doses to about 59.8 µM), inactives show at the top dose activity, negative = inhibition, actives largely listed as inhibitors; 230,000 tested, under 10 active; AID 1477, 2009; also: % of control where 0% means no effect
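AlphaScreen proximity signal reports loss of binding between His-tagged CBF-beta and biotin-labelled RUNX1, each at 30 nM. Proteins are pre-associated for 20 minutes, compounds added for 15 minutes, then beads for 90 minutes, all at ambient temperature.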
HttQ103 aggreg: qHTS Multiplex Assay to Identify Dual Action Probes in a Cell Model of Huntington: Aggregate Formation (GFP); Potency, µM (series often up to 46.1 µM), without a hit: top-dose activity change, negative = inhibition, most hits filed as inhibitors; AID 1688, 2009; PC12 HttQ103-GFP aggregates, Acumen cytometry, 40 h; 220,000 tested, 1.1% active; also: potency is read from the fitted curve at half-maximal effect; % is scaled to controls: 0 for no effect and ±100 for the full control effect; nearly all actives have a fitted effect of over 60% in size
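Multiplexed with ATP-based cell death, this channel scores GFP aggregates in PC12 cells expressing inducible HTTex1-Q103-GFP. Induction used 100 nM tebufenozide; compounds were tested in concentration series.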
ALDH1A1 inh: qHTS Assay for Inhibitors of Aldehyde Dehydrogenase 1 (ALDH1A1); Aldehyde dehydrogenase 1A1 (Homo sapiens), P00352; Purified ALDH1A1, NADH fluorescence, propionaldehyde substrate; Potency, µM (titrated, usually from 75.3 µM), without a hit: at the top dose activity, negative = inhibition, actives largely listed as inhibitors; 220,000 tested, 7.3% active; active = well fitted inhibition curve with a large enough effect, not every such curve was filed as active; inconclusive = small, poorly fitted or top-dose-only effect, or another doubt; inactive = no such curve, though single readings can be large or run the other way;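 also: potency is read from the fitted curve at half-maximal effect; plate controls were no enzyme wells and a reference inhibitor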
Target sequence (P00352 whole entry, looked up): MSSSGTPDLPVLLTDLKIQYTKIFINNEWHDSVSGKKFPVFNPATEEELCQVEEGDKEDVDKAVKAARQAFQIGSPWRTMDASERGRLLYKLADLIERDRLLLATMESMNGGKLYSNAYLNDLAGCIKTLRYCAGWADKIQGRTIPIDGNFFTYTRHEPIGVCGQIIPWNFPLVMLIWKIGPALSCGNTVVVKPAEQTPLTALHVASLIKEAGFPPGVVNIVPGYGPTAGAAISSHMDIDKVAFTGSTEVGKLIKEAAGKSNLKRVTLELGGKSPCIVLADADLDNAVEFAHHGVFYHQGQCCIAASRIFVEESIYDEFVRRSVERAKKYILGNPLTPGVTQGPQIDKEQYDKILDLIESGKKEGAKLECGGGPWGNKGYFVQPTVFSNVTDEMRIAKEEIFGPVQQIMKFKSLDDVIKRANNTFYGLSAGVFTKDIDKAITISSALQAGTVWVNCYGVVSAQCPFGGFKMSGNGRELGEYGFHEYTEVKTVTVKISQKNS
HPGD inh: qHTS Assay for Inhibitors of HPGD (15-Hydroxyprostaglandin Dehydrogenase) | purified HPGD, NADH fluorescence kinetic, PGE2 substrate | Potency, µM, inactives show at the top dose activity change, negative = inhibition, hits mostly inhibitors | 150,000 tested, 4.3% active; active = well fitted inhibition curve with a large enough effect, not every such curve was filed as active; inconclusive = small, poorly fitted or top-dose-only effect, or another doubt; inactive = no such curve, though single readings can be large or run the other way; also: potency is read from the fitted curve at half-maximal effect; % is scaled to controls: 0 for no effect and ±100 for the full control effect
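20 nM HPGD preincubated 15 min at room temperature with compound in 50 mM Tris-HCl pH 8, 0.01% Tween 20. Started with 1 mM NAD+ and 30 uM prostaglandin E2; NADH fluorescence (360/450 nm) read 5 times over 30-s intervals, last minus first.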
* = called active by the depositor; ? = inconclusive; . = no result given; [ ] = another dose, or the depositor's remark. Unless noted, calls follow the shape of the dose curve; as a rule, active = well fitted curve in the direction sought with a large enough effect; inconclusive = small, poorly fitted or top-dose-only effect, or another doubt; inactive = no such curve, though single readings can be large; an effect the other way counts as inactive or inconclusive.

SMILES	PNC inhibitor	HTT cytoprotect	CBFb-RUNX1 inh	HttQ103 aggreg	ALDH1A1 inh	HPGD inh
N#CCCSC(=S)[C@H]1CCCC1=N	.	-14%[10 µM]	.	.	4%[13.5 µM]	-8%
Cc1cccc(CSC(Nc2ccc(F)cc2)=C(C#N)C#N)c1	?	-18%[10 µM]	5%	4.5µM*	0%	-4%
CCN(CC)c1ccc(/C=C(\C#N)C(N)=O)cc1	.	6%[10 µM]	2%	25%[9.22 µM]	32µM*	.
O=C(COC(=O)CCCN1C(=O)c2ccccc2C1=O)Nc1ncc(Cl)cc1Cl	-100*	4%[10 µM]	-7%	-27%	-3%	-17%
O=C(NCc1ccco1)c1cccc(F)c1	5	2%	2%	4%	-3%	?
C[Si](C)(c1ccc(C(=O)O)cc1)c1ccc(C(=O)O)cc1	.	10%[10 µM]	.	.	14%[13.5 µM]	0.2µM*
O=C(COc1ccc(Cl)cc1)NCc1nnc(SCC(=O)NC2CCCC2)o1	-3	-19%	2%	-14%	-6%	-11%
Cc1cc(C)c2c(c1)/C(=N/NC(=O)c1cc(C)oc1C)CCC2	18	12%[10 µM]	-2%	-4%	-5%	-8%
COc1ccc(C(=O)CSc2nc(SC)ns2)cc1OC	-21	-3%[0.074 µM]	2%	-24%	3%	-13%
COc1ccc(C2C(C(=O)Nc3ccccc3OC)=C(C)Nc3ncnn32)cc1 (centres undefined)	35	-11%	1%	-8%	14µM*	-10%
CCCc1nc2ccccc2c(C(=O)OCC(=O)NCc2ccc3c(c2)OCO3)c1CC	-18	.	7%	15%	?	-8%
Cc1cccc(OCCc2c(C)[nH]c(=S)[nH]c2=O)c1	.	-30%	3%	-1%	18µM*	.
C/C(=N\S(=O)(=O)c1ccc(C)cc1)Nc1cc(C(C)C)c(O)cc1C	?	-4%[10 µM]	-18%	1%	2.8µM*	-6%
O=C(O)c1cccc(Cn2c(Cl)c(/C=N/NC(=O)c3ccccc3Cl)sc2=O)c1	-26	-5%	-5%	5%	?	28µM*
CC1(C)CC(=O)C(=CN2CCOCC2)C(=O)C1	.	-25%	-4%	2%	10µM*	.
COc1ccc(CCNC(=O)CSc2nncn2N)cc1OC	-82*	-1%[1.9 µM]	1%	13%	?	-12%
Cc1ccc(Nc2ccc(C(=O)N3CCCC3)cn2)c(C)c1	-12	14%	4%	-31%	-2%	2.2µM*
O=[N+]([O-])c1ccc2nc(/C=C/c3ccc(Cl)cc3)[nH]c2c1	?	-63%	-8%	?	-11%	-14%
O=C(CN1CCCC1)N1c2ccccc2C=Cc2ccccc21	.	-13%[10 µM]	0%	-18%[9.22 µM]	5%	.
O=C(c1cnn(-c2ccccc2)c1)c1ccccc1O	-29	2%[10 µM]	-1%	11µM*	-2%	13µM*
C=C(C)[C@H]1CC[C@]2(C(=O)O)CC[C@]3(C)[C@@H](CC[C@H]4[C@@]5(C)CC[C@@H](O)C(C)(C)[C@@H]5CC[C@@]43C)[C@H]12	.	-34%[17.1 µM]	-14%[21.7 µM]	.	11%[20.9 µM]	-11%
C/C(CC(O)c1ccc2ccccc2n1)=N/O (centres undefined)	-15	-10%	5%	15%[9.22 µM]	21%	-17%
O=C1[C@H]2[C@H]3[C@H](O)[C@H](O)C/C(=N/OC[C@@H](O)COCc4ccco4)[C@H]3CC[C@@H]2C(=O)N1c1cccc(Oc2ccccc2)c1	.	-77%[10 µM]	3%[13.1 µM]	.	8%[13.5 µM]	.
O=C(Nc1ccccc1N1CCN(C(=O)c2ccc(Cl)cc2)CC1)c1ccc2c(c1)OCO2	-102*	-5%	8%	-4%	?	?
CN(C)c1nc(-c2ccoc2)nc2ccccc12	.	17%	.	.	-10%	-1%
Cc1ccc(Nc2ccc(C(N)=O)cc2[N+](=O)[O-])cc1C	67	-9%[10 µM]	2%	-10%	?	-21%
